Each structure is given as a SMILES string. “And” between values parts separate entries of the source, which are not always exact repeats. Equal entries are not always repeated. Hit rate of the full screen: of about 1,900 compounds, about 15 (0.8%) were called active. The full list was thinned out, with actives kept by preference. Unmarked numbers belong to inactive results.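 Rule for the calls: active = every replicate shows at least 50% inhibition; inconclusive = mean inhibition at least 50% but some replicate below; inactive = the rest.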

Chain of DNA repair protein RAD52 homolog (Homo sapiens) (P43351 whole entry, looked up): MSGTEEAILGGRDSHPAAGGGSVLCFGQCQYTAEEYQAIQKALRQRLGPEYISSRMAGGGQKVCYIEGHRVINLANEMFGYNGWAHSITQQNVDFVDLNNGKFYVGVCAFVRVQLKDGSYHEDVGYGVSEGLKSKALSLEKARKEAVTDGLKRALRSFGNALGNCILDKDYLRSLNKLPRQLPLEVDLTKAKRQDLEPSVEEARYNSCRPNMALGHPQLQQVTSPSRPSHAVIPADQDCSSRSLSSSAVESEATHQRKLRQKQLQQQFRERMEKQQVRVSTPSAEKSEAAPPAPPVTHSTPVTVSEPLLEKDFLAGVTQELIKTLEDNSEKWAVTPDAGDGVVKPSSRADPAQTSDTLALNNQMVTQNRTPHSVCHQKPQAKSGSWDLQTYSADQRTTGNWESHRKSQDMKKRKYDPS

This test addresses DNA repair protein RAD52 homolog (Homo sapiens) (UniProt P43351). Nature of the test: inhibition of RAD52-mediated strand annealing – biochemical, FRET, single point, primary screen (AID 651660).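 Note: 0% = median of neutral control wells and 100% = median of positive control wells.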 The conditions noted are these: Recombinant RAD52 ssDNA annealing, FRET fluorescence, 30 min; at 18.7 µM; hits give high values.
Regarding `CC(C)c1ccc(NC(=O)CNS(=O)(=O)c2ccc(F)cc2)cc1`, the inhibition was 3.93%. In the case of `CCn1c(O)c(/C=C2\C=Nc3ccccc32)sc1=O`, the inhibition was 8.58%. For `CC(C)Oc1ccc(C(CC(=O)O)c2ccc(F)cc2)cc1` (stereo unspecified), the inhibition is -7.3%. Take `CC(C)c1ccccc1OCCNC(=S)NC(=O)c1cccnc1`: the inhibition was -11.8%.

Regarding `COc1ccc(CNCCC(c2ccc(F)cc2)c2ccc(OC(C)C)cc2)cc1OC` (stereo unspecified), the inhibition was 57.6% (active). As to `Cc1ncc(C(=O)O)c(C(=O)O)c1N`, the inhibition was -18.8%. On to `Cn1c2ccccc2c2cc(/C=C(\NC(=O)c3ccccc3)C(=O)O)ccc21`, for which the inhibition is -10.8%. Turning to `CN(C)CCCN1c2ccccc2Sc2ccccc21`, the inhibition is 7.51%. Turning to `COc1cc(CC(=O)NCCc2ccc(S(N)(=O)=O)cc2)cc(OC)c1OC`, the inhibition is -2.62%.

In the case of `CC1CCN(CCOCCOc2ccccc2Br)CC1`, the inhibition was -6.71%. As to `COc1ccc(CNC(=O)C2CCN(C(=O)[C@@H](CC(C)C)NC(=O)OC(C)(C)C)CC2)cc1`, the inhibition was 2.06%. As to `CC(=O)SC1CC2=CC(=O)CCC2(C)C2CCC3(C)C(CCC34CCC(=O)O4)C12` (stereo unspecified), the inhibition is -15.3%. With `O=[N+]([O-])c1ccc2cn[nH]c2c1` the figure was -3.19%; with `COc1cc2[nH]c3c(=O)n(CCN4CCOCC4)cnc3c2cc1OC`, 1.23%. For `COc1ccc(N2C(=O)[C@@H]3Cc4ccccc4CN3C2=O)cc1`, the inhibition was -7.83%.

For `O=C(c1ccc(-c2ccccc2)c(F)c1)C1CCCN(C(=O)c2cncs2)C1` (stereo unspecified), the inhibition is -5.72%. With `O=C(NCCc1ccccc1)C1CCN(C2CCN(Cc3ccco3)CC2)CC1`, the inhibition was -15.9%. Take `CC(=O)N(CCC(Cc1ccccc1)c1ccc2c(c1)OCO2)Cc1ccc(Cl)cc1` (stereo unspecified): the inhibition was 16.3%.

For the compound `COc1ccc(NC(=O)CC(c2ccccc2)c2ccco2)cc1` (stereo unspecified), the inhibition was -8.33%. `CN(C)CCOc1ccccc1Cc1ccccc1`: the inhibition was 1.84%.

Take `C[C@H](NC(=O)OC(C)(C)C)C(=O)NCC1CCC(C(=O)O)CC1` (stereo partly specified): the inhibition was -0.108%. Consider `CN1CC2CCCC3(C1)C(=O)NC1(CCCCC1)N=C23` (stereo unspecified), for which the inhibition is -2.27%. On to `CCc1cccc(OC2OC(CO)C(O)C(O)C2NC(C)=O)c1` (stereo unspecified), for which the inhibition is -3.23%. In the case of `CN(C)C(=O)CCCCCCCCC(=O)N(C)C`, the inhibition is -13.3%. For `CCN(CC)CCNc1ccc(CO)c2sc3ccccc3c(=O)c12`, the inhibition was 61.5% (active). For `O=C(CS(=O)(=O)Cc1ccccc1)NCc1ccc2c(c1)OCO2`, the inhibition is 1.08%. Take `CCc1nc2ccccc2c(NC(=O)CN2CC(C)CC(C)C2)c1C` (stereo unspecified): the inhibition is -5.82%. With `COc1cc(/C=C/C(=O)N2CCCC2)cc(OC)c1OC` the figure was -3.32%; with `O=c1c(-c2ccc3c(c2)OCCO3)coc2cc(OC3OC(CO)C(O)C(O)C3O)ccc12` (stereo unspecified), 2.13%. On to `CC1(C)OC2OC(C(=O)N/N=C/c3ccccc3F)C3OC(C)(C)OC3C2O1` (stereo unspecified), for which the inhibition is -8.91%. Regarding `Cc1oc2c(CN3CCCC3)c(O)ccc2c(=O)c1-c1ccc(Cl)cc1`, the inhibition was 2.93%.

For `O=C(NCCCCCc1nc2ccccc2[nH]1)c1ccccc1Cl`, the inhibition was -0.634%.

Consider `COc1cc2cc(C(=O)O)n(C)c2c(OC)c1OC`, for which the inhibition is -3.98%.

`Cc1cnc(C(=O)N2CCCC(C(=O)c3ccc(Cl)cc3C)C2)cn1` (stereo unspecified): the inhibition is 3.18%.

For the compound `NCCOc1ccccc1OCCN`, the inhibition is 2.09%.

In the case of `O=C(CCCn1c(=O)oc2ccccc21)N1CCN(c2ccc(F)cc2)CC1`, the inhibition is -3.01%. With `COc1cc(COc2ccc3c(C)c(Cc4ccccc4)c(=O)oc3c2)cc(OC)c1OC`, the inhibition is -0.647%. Take `C[C@]12CC[C@@H]3c4ccc(O)cc4CC[C@H]3[C@@H]1C[C@@H](O)[C@@H]2O[C@@H]1O[C@H](C(=O)O)[C@@H](O)[C@H](O)[C@H]1O`: the inhibition is 5.26%. Consider `CC(=O)N(CCC(Cc1ccccc1)c1ccco1)Cc1ccco1` (stereo unspecified), for which the inhibition was -17.2%. Turning to `CCOc1ccccc1Oc1coc2cc(OCC(=O)O)ccc2c1=O`, the inhibition was -12.3%. On to `NC(N)=N/N=C/c1cccc(Cl)c1Cl`, for which the inhibition was 18.4%. For `C(=C\c1ccc2ccccc2n1)/c1ccccc1`, the inhibition was 3.46%. For `CCC(C)NCCOCCOc1ccc(Cl)cc1Br` (stereo unspecified), the inhibition was 9.51%. `C/C(=N\N=C1\NC(=O)C(CC(=O)Nc2ccc(Cl)cc2)S1)c1ccco1` (stereo unspecified): the inhibition was -15.6%. As to `COc1cccc(-n2cc(CNCc3c(C(=O)N(C)C)nc4ccc(Cl)cn34)cn2)c1`, the inhibition is -5.77%.

In the case of `CCOC(=O)c1ccc(N2C(=O)C(CC(N)=O)N(CCc3ccc(OC)c(OC)c3)C2=S)cc1` (stereo unspecified), the inhibition is 3.53%. For `CC(=O)NCCCC(=O)NC(CCC(=O)OCc1ccccc1)C(=O)OCc1ccccc1` (stereo unspecified), the inhibition was -10.8%. With `O=C1Cc2ccccc2C(c2ccccc2)N1` (stereo unspecified), the inhibition was -8.11%. Consider `Cc1cccc(Nc2ccccc2C(=O)O)c1C`, for which the inhibition was -13.3%. Regarding `CSc1cccc(NC(=O)/C=C/c2ccccc2)c1`, the inhibition is 5.27%. In the case of `COc1ccc(-c2nc(C)c(C(C)=O)n2O)cc1OC`, the inhibition was -4.44%. With `COc1ccc(-c2[nH]ncc2CN(CCO)Cc2cccs2)c(F)c1` the figure was -3.67%. In the case of `O=C1c2cccc3cccc(c23)C(=O)N1c1ccccn1` it was -4.1%; in that of `O=C(CSCc1ccccc1)NCCCN1CCOCC1`, 7.56%; in that of `COc1cccc(N2C(=O)CC(c3c[nH]c4ccccc34)C2=O)c1` (stereo unspecified), -22.5%. With `CCCCOc1cc(C(=O)NCCN(CC)CC)c2ccccc2n1` the figure was 8.91% and -1.38%. `Cc1nc(-c2coc3c(CN(C)C)c(O)ccc3c2=O)cs1`: the inhibition was 5.53%. As for `S=C(NCCOCCOCCNC(=S)Nc1ccccc1)Nc1ccccc1`, the inhibition is 4.23%.

Consider `CCN(CC)CCCNC(=O)C1c2ccccc2Oc2ccccc21`, for which the inhibition was 4.59%. With `CC(=O)N(CCC1(C(C)C)CCOC(C)(C)C1)Cc1ccco1` (stereo unspecified) the figure was -19%; with `COC(=O)c1ccc(OCCCCN2CC(C)OC(C)C2)cc1` (stereo unspecified), -1.97%.

In general, inhibition refers to the drop in the measured response relative to a control, in per cent.

(Values after PubChem BioAssay AID651660 (Broad Institute, 2012).)
